Source: PubChem BioAssay (NCATS)
Results filed as inconclusive are left out. Active and inactive are the calls of the source. Calls follow the shape of the dose curve; as a rule, active = well fitted cell-killing curve with a large enough effect; inconclusive = small, poorly fitted or top-dose-only effect, or effect the other way; inactive = no such curve, though single readings can be large or run the other way. Peptide text beside a SMILES is read from it.

How the values were obtained:
[1] = Quantitative High-Throughput drug screen in 47 multiple myeloma cell lines against the NCATS MIPE library collection: U266_ATCC cell viability assay (AID 1919864); also: nearly all actives have a fitted effect of over 35% in size
How it was run: (§1)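 Plated at 500 cells per well, myeloma lines received MIPE 4.0 compounds by pin tool. Following 48 h culture at 37 °C, CellTiter-Glo luminescence gave viability relative to DMSO and media-only controls.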

[2] = Quantitative High-Throughput drug screen in 47 multiple myeloma cell lines against the NCATS MIPE library collection: XG6_PLB cell viability assay (AID 1919865); also: nearly all actives have a fitted effect of over 40% in size
How it was run: as §1

[3] = Quantitative High-Throughput drug screen in 47 multiple myeloma cell lines against the NCATS MIPE library collection: XG1_PLB cell viability assay (AID 1919866); also: nearly all actives have a fitted effect of over 35% in size
How it was run: as §1

[4] = Quantitative High-Throughput drug screen in 47 multiple myeloma cell lines against the NCATS MIPE library collection: VP6_DJ cell viability assay (AID 1919867); also: nearly all actives have a fitted effect of over 40% in size
How it was run: as §1

[5] = Quantitative High-Throughput drug screen in 47 multiple myeloma cell lines against the NCATS MIPE library collection: UTMC2_PLB cell viability assay (AID 1919868); also: nearly all actives have a fitted effect of over 55% in size
How it was run: as §1

[6] = Quantitative High-Throughput drug screen in 47 multiple myeloma cell lines against the NCATS MIPE library collection: PE2_PLB cell viability assay (AID 1919869); also: nearly all actives have a fitted effect of over 35% in size
How it was run: as §1

[7] = Quantitative High-Throughput drug screen in 47 multiple myeloma cell lines against the NCATS MIPE library collection: KMS11_JCRBsus cell viability assay (AID 1919873); also: nearly all actives have a fitted effect of over 50% in size
How it was run: as §1

[8] = Quantitative High-Throughput drug screen in 47 multiple myeloma cell lines against the NCATS MIPE library collection: KMS28BM_JCRB cell viability assay (AID 1919874); also: nearly all actives have a fitted effect of over 35% in size
How it was run: as §1

[9] = Quantitative High-Throughput drug screen in 47 multiple myeloma cell lines against the NCATS MIPE library collection: OPM2_DSMZ cell viability assay (AID 1919872); also: nearly all actives have a fitted effect of over 30% in size
How it was run: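 Viability readout: CellTiter-Glo luminescence following 5 min room-temperature incubation with reagent. Prior exposure: 48 h, 37C, humidified 5% CO2, 500 cells per well.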

[10] = Quantitative High-Throughput drug screen in 47 multiple myeloma cell lines against the NCATS MIPE library collection: PCM6_Riken cell viability assay (AID 1919870); also: nearly all actives have a fitted effect of over 30% in size
How it was run: as §1

[11] = Quantitative High-Throughput drug screen in 47 multiple myeloma cell lines against the NCATS MIPE library collection: RPMI8226_ATCC cell viability assay (AID 1919871); also: nearly all actives have a fitted effect of over 30% in size
How it was run: as §1

Measured: Potency
Potency is read from the fitted curve at half-maximal effect.

Nc1nc(N)c(N=O)c(OCC2CCCCC2)n1
active: [1] 16.6 µM | [2] 2.96 µM | [3] 4.69 µM | [4] 2.96 µM | [5] 5.26 µM | [6] 9.35 µM | [7] 6.62 µM | [8] 16.6 µM

Nc1cccc2c1CN(C1CCC(=O)NC1=O)C2=O (stereo unspecified)
inactive: [1] | [2] | [9] | [8]
active: [3] 3.03 µM | [4] 4.81 µM

CCOC(=O)C1=C(O)C(=O)N(Cc2ccccc2)C1
active: [11] 13.2 µM
not listed: [4] | [5]
inactive: all other assays above

Nc1ccn([C@@H]2O[C@H](CO)[C@@H](O)C2O)c(=O)n1 (stereo partly specified)
active: [7] 14.8 µM
not listed: [5]
inactive: all other assays above

O=C(NOCC1CC1)c1ccc(F)c(F)c1Nc1ccc(I)cc1Cl
active: [1] 23.5 µM | [2] 6.62 µM | [3] 11.8 µM | [4] 4.69 µM | [5] 13.2 µM | [6] 6.62 µM | [10] 14.8 µM | [7] 20.9 µM | [8] 26.4 µM

NC(=NCc1ccccc1)NC(=O)c1nc(Cl)c(N)nc1N
active: [1] 1.48 µM | [2] 0.935 µM | [3] 2.64 µM | [4] 7.43 µM
not listed: [6] | [10]
inactive: all other assays above

O=C(O)CCNC(=O)c1ccc(N=Nc2ccc(O)c(C(=O)O)c2)cc1
active: [1] 13.2 µM
not listed: [5]
inactive: all other assays above

CN(C)c1ccc2nc3ccc(=[N+](C)C)cc-3sc2c1
active: [1] 8.33 µM | [2] 5.26 µM | [3] 1.32 µM | [4] 1.32 µM | [5] 1.48 µM | [11] 6.62 µM | [7] 2.64 µM | [8] 2.96 µM

CN(c1nccc(=O)[nH]1)C1CCN(c2nc3ccccc3n2Cc2ccc(F)cc2)CC1
inactive: [11] | [9] | [7]
active: [1] 11.8 µM | [2] 18.7 µM | [3] 18.7 µM | [4] 23.5 µM | [5] 16.6 µM

Cc1ccc(S(=O)(=O)NC(=O)NN2CC3CCCC3C2)cc1 (stereo unspecified)
active: [1] 20.9 µM | [2] 20.9 µM | [3] 23.5 µM | [4] 23.5 µM | [10] 20.9 µM | [11] 23.5 µM | [7] 16.6 µM | [8] 18.7 µM

COCCCOc1ccnc(CS(=O)c2nc3ccccc3[nH]2)c1C (stereo unspecified)
active: [2] 10.5 µM | [4] 4.69 µM
not listed: [5]
inactive: all other assays above

O=c1cc(N2CCOCC2)oc2c(-c3ccccc3)cccc12
active: [1] 18.7 µM

Nc1ccc(S(N)(=O)=O)cc1
not listed: [4] | [10]
inactive: all other assays above

Cc1cc(=O)oc2cc(O)ccc12
not listed: [4] | [5] | [10]
inactive: all other assays above

CN1C(C(=O)Nc2ccccn2)=C(O)c2sccc2S1(=O)=O
not listed: [4] | [5] | [7] | [8]
inactive: all other assays above

Cc1cc2cc3c(C)cc(=O)oc3c(C)c2o1
active: [1] 11.8 µM | [2] 6.62 µM | [3] 18.7 µM | [4] 23.5 µM | [6] 20.9 µM | [10] 20.9 µM | [11] 20.9 µM
inactive: [9] | [8]

CCC(C)(Oc1ccc(C2(c3ccc(OC(C)(CC)C(=O)O)cc3)CCCCC2)cc1)C(=O)O (stereo unspecified)
not listed: [5] | [6] | [8] | [10]
inactive: all other assays above

O=Nc1c(-c2c(O)[nH]c3cc(Br)ccc23)[nH]c2ccccc12
active: [1] 16.6 µM | [2] 3.32 µM | [4] 5.26 µM | [5] 8.33 µM | [6] 5.26 µM | [10] 3.32 µM | [11] 18.7 µM | [9] 20.9 µM | [7] 3.72 µM

Cc1cc2c(s1)Nc1ccccc1N=C2N1CCN(C)CC1
not listed: [4]
inactive: all other assays above

Cc1cc(=O)c2c(O)c3c(O)cc(=O)c4c3c3c(cc(O)c1c23)C(C)(C)C=4O
active: [1] 26.4 µM | [2] 0.743 µM | [3] 1.05 µM | [4] 0.469 µM | [5] 0.296 µM | [6] 0.296 µM | [10] 1.87 µM | [11] 1.48 µM | [9] 13.2 µM

O=C(c1ccccc1)c1ccc2n1CCC2C(=O)O (stereo unspecified)
inactive: [11] | [9]
active: [1] 3.72 µM | [2] 9.35 µM | [3] 9.35 µM | [4] 9.35 µM | [5] 14.8 µM | [6] 9.35 µM | [7] 13.2 µM | [8] 23.5 µM

O=C(O)c1cccc(-c2noc(-c3ccccc3F)n2)c1
active: [1] 18.7 µM
not listed: [4] | [5]
inactive: all other assays above

CCN(CC)CCOc1ccc(Cc2ccccc2)cc1
active: [1] 20.9 µM
inactive: [2] | [3] | [5] | [6] | [9]

CNC[C@@H](O)[C@@H](O)[C@H](O)[C@H](O)CO
not listed: [4] | [5] | [6] | [7]
inactive: all other assays above

CCN(CC)CCOc1ccc(Nc2ncc3cc(-c4c(Cl)cccc4Cl)c(=O)n(C)c3n2)cc1
active: [1] 10.5 µM | [2] 0.0296 µM | [3] 0.59 µM | [4] 0.0083 µM | [5] 0.132 µM | [11] 2.35 µM | [9] 1.18 µM | [7] 0.0418 µM | [8] 0.526 µM

OC(CN1CCN(c2cccc(Cl)c2)CC1)C(c1ccccc1)c1ccccc1 (stereo unspecified)
active: [1] 10.5 µM

NNc1nncc2ccccc12
not listed: [4] | [5]
inactive: all other assays above

COC(=O)[C@H](Cc1ccccc1)NC(=O)[C@@H](N)CC(=O)O (H-Asp-Phe-OMe)
active: [2] 14.8 µM
inactive: [1] | [3] | [10] | [9]

O=C1NC(=O)C(c2ccccc2[N+](=O)[O-])=C1Nc1ccc(O)c(Cl)c1
active: [2] 6.62 µM | [3] 8.33 µM | [10] 18.7 µM
inactive: [1] | [5] | [9]

CCCCN(CCCC)CCC(O)c1cc2c(Cl)cc(Cl)cc2c2cc(C(F)(F)F)ccc12 (stereo unspecified)
active: [2] 26.4 µM | [3] 18.7 µM | [4] 18.7 µM
inactive: [1] | [11] | [9] | [7] | [8]

O=C(CCc1ccc(O)cc1)c1c(O)cc(O)cc1O
inactive: [1] | [8]
active: [2] 0.118 µM | [4] 0.418 µM | [5] 0.332 µM | [6] 5.26 µM | [10] 0.235 µM | [11] 4.69 µM | [9] 3.32 µM

CCN(CC)C(=S)SSC(=S)N(CC)CC
active: [1] 0.0059 µM | [2] 0.001 µM | [3] 0.001 µM | [4] 0.001 µM | [5] 0.0118 µM | [11] 0.0187 µM | [9] 0.0418 µM | [7] 0.003 µM | [8] 0.0019 µM

C[C@H](Cc1ccc(O)c(O)c1)[C@@H](C)Cc1ccc(O)c(O)c1
active: [1] 16.6 µM | [2] 11.8 µM | [3] 20.9 µM | [4] 16.6 µM | [6] 11.8 µM | [11] 10.5 µM | [9] 18.7 µM | [7] 18.7 µM | [8] 23.5 µM

Oc1ccc2ccccc2c1SSc1c(O)ccc2ccccc12
active: [1] 20.9 µM | [2] 10.5 µM | [3] 11.8 µM | [4] 16.6 µM | [6] 7.43 µM | [10] 13.2 µM | [11] 26.4 µM | [9] 20.9 µM | [7] 13.2 µM | [8] 23.5 µM

COc1cc(Nc2c(C#N)cnc3cc(OCCCN4CCN(C)CC4)c(OC)cc23)c(Cl)cc1Cl
active: [1] 23.5 µM | [2] 1.32 µM | [3] 2.96 µM | [4] 1.05 µM | [5] 0.526 µM | [6] 3.72 µM | [7] 18.7 µM | [8] 18.7 µM

COC(=O)C1=C(C)NC(C)=C(C(=O)OC(C)C)C1c1cccc2nonc12 (stereo unspecified)
inactive: [9]
active: [1] 3.72 µM | [2] 5.9 µM | [3] 11.8 µM | [4] 26.4 µM | [6] 20.9 µM

C=CCc1cc(OC)c(O)c(C(=O)NCCO)c1
not listed: [4] | [5] | [10] | [11]
inactive: all other assays above

CCC[C@@H]1C[C@@H](C(=O)N[C@@H]([C@H]2O[C@H](SC)[C@H](O)[C@@H](O)[C@H]2O)[C@@H](C)O)N(C)C1
active: [5] 0.0166 µM
inactive: [1] | [2] | [3] | [9]

COCCCN1CCC(NC(=O)c2cc(Cl)c(N)c3c2OCC3)CC1
inactive: [1] | [9]
active: [2] 5.9 µM | [4] 18.7 µM | [11] 18.7 µM | [7] 23.5 µM

CCC1=C(C)CN(C(=O)NCCc2ccc(S(=O)(=O)NC(=O)NC3CCC(C)CC3)cc2)C1=O (stereo unspecified)
not listed: [2] | [5] | [6] | [10]
inactive: all other assays above

COc1cc2c(N3CCN(C(=O)Nc4ccc(OC(C)C)cc4)CC3)ncnc2cc1OCCCN1CCCCC1
active: [1] 23.5 µM | [2] 18.7 µM | [4] 8.33 µM | [5] 4.18 µM | [10] 6.62 µM | [7] 26.4 µM
